# Calls of active or inactive are those of the source.
# How the values were obtained:
# [1] = small molecules captured by biotinylated probe aFSTL3 – biochemical, small-molecule microarray, fluorescence 635/667, stem cell growth factor project, primary screen (AID 1064); conditions: higher = more signal;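 further: measures binding of the biotinylated anti-FSTL3 antibody to printed compounds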
# [2] = binders from COS7 lysate, DM2A8 probe, primary screen, torsin A project, cell lysate, small-molecule microarray, fluorescence 635/667 (AID 1065); conditions: higher = more signal, COS7 lysate expressing mutant human TOR1A
# [3] = small molecules captured by biotinylated probe aFGF2 – biochemical, small-molecule microarray, fluorescence 635/667, stem cell growth factor project, primary screen (AID 1067); conditions: higher = more signal;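 further: measures binding of biotinylated aFGF2 protein to printed compounds on slides; z-score merges feature fluorescence and signal-to-noise across triplicate slides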
# [4] = small molecules captured by biotinylated probe aFGF10 – biochemical, small-molecule microarray, fluorescence 635/667, stem cell growth factor project, primary screen (AID 1071); conditions: higher = more signal;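 further: score merges 667 nm spot intensity and signal to noise from triplicate slides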
# [5] = target: Neurogenic locus notch homolog protein 2 (Homo sapiens) (UniProt Q04721); test: small molecules binding Notch2 protein – biochemical, small-molecule microarray, 635 nm fluorescence, stem cell growth factors, primary screen (AID 1073); conditions: higher = more signal
# [6] = target: Pro-neuregulin-1, membrane-bound isoform (Homo sapiens) (UniProt Q02297); test: small molecules binding neuregulin-1 protein – biochemical, small-molecule microarray, fluorescence 635/667, psychiatric disease protein project, primary screen (AID 1075); conditions: NRG1 binding, 635 nm fluorescence, higher = more signal;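 further: score combines 667 nm spot fluorescence with signal to noise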
# [7] = system: Neuregulin-1 EGF-like domain; test: small molecules binding NRG1 EGF domain – biochemical, small-molecule microarray, 635 nm fluorescence, primary screen (AID 1081); conditions: higher = more signal;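 further: binding of the protein to compounds printed on small-molecule microarray slides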
# [8] = FRG1 expression reporter modulators in myotubes – cell-based, C2C12 myotubes, firefly/Renilla luciferase, luminescence, FRG1 inhibition for FSHD, primary screen (AID 1084); conditions: FRG1 promoter luciferase, higher = more signal, called active from +8 up or from −8 down
# [9] = small molecules captured by biotinylated probe aFST – biochemical, small-molecule microarray, fluorescence 635/667, stem cell growth factor project, primary screen (AID 1086); conditions: higher = more signal;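 further: score merges 667 nm fluorescence with signal-to-noise of each printed compound spot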
# [10] = binders of probe aHhip on microarray, primary screen, stem cell growth factor project, biochemical, small-molecule microarray, fluorescence 635/667 (AID 1087); conditions: higher = more signal;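 further: score merges spot fluorescence at 667nm with spot signal to noise ratio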
# [11] = system: PRMT1 (protein arginine N-methyltransferase 1); test: small molecules binding arginine methyltransferase PRMT1 – biochemical, small-molecule microarray, 635 nm fluorescence, primary screen (AID 1088); conditions: higher = more signal;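 further: binding of Prmt1 protein to compounds spotted on small-molecule microarray slides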
# [12] = growth effects on S. cerevisiae YJM789 – YJM789 clinical isolate, OD600, 24 h, basal, primary screen (AID 1089); conditions: higher = more signal, called active from +8 up or from −8 down;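 further: growth of clinical yeast isolate S. cerevisiae YJM 789 seeded 1000 cells per well; test concentration not given here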
# [13] = S. pombe growth modifiers, basal conditions – strain 972, OD600, 24 h, no modulator, primary screen (AID 1090);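 further: basal condition with compound alone and no growth modifier present; test concentration not given here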; conditions: S. pombe 972 growth, higher = more signal, called active from +8 up or from −8 down
# [14] = budding yeast growth modifiers under rapamycin – strain BY4716, OD600, 96 h, primary screen (AID 1091); further: test concentration not given here; conditions: S. cerevisiae BY4716 + rapamycin, higher = more signal, called active from +8 up or from −8 down
# [15] = target: Torsin-1A-interacting protein 2 (Homo sapiens) (UniProt Q8NFQ8); test: small molecules binding lysate-expressed LULL1 – cell lysate, human LULL1 lysate, 635/667 nm fluorescence, primary screen (AID 1092); conditions: small-molecule microarray, hLULL1 lysate binding, 635 nm fluorescence; higher = more signal;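 further: probe is lysate of COS7 cells overexpressing human LULL1; score merges per-feature 667 nm fluorescence with signal-to-noise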
# [16] = optical density change of DRC41 E. coli – strain DRC41, OD650, 24 h, E. coli filamentation project, primary screen (AID 1093);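 further: MC1000 strain lacking acrAB efflux and sulA so SOS filamentation is blocked; test concentration not given here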; conditions: E. coli DRC41 growth, higher = more signal, called active from +8 up or from −8 down
# [17] = probe aLefty2 binding to arrayed compounds – biochemical, biotinylated probe, 635/667 nm fluorescence, primary screen (AID 1094); conditions: small-molecule microarray, higher = more signal;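 further: score merges spot fluorescence near 667 nm with spot signal-to-noise ratio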
# [18] = system: Noggin (protein binding on small-molecule microarray); test: small molecules binding Noggin protein – biochemical, 635/667 nm fluorescence, primary screen (AID 1095); conditions: 635 nm fluorescence, higher = more signal;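 further: score merges 667 nm feature fluorescence with signal to noise over triplicate slides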
# [19] = target: Neurogenic locus notch homolog protein 3 (Homo sapiens) (UniProt Q9UM47); test: small molecules binding NOTCH3 protein – biochemical, 635/667 nm fluorescence, primary screen (AID 1096); conditions: small-molecule microarray, 635 nm fluorescence, higher = more signal
# [20] = probe aEGFR binding to arrayed compounds – biochemical, biotinylated probe, 635/667 nm fluorescence, primary screen (AID 1097); conditions: small-molecule microarray, higher = more signal;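 further: probe is a biotinylated anti-EGFR antibody binding compounds printed on slides; score combines fluorescence near 667 nm and signal to noise of each spot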
# Sequence of Neurogenic locus notch homolog protein 3 (Homo sapiens) (Q9UM47 whole entry, looked up): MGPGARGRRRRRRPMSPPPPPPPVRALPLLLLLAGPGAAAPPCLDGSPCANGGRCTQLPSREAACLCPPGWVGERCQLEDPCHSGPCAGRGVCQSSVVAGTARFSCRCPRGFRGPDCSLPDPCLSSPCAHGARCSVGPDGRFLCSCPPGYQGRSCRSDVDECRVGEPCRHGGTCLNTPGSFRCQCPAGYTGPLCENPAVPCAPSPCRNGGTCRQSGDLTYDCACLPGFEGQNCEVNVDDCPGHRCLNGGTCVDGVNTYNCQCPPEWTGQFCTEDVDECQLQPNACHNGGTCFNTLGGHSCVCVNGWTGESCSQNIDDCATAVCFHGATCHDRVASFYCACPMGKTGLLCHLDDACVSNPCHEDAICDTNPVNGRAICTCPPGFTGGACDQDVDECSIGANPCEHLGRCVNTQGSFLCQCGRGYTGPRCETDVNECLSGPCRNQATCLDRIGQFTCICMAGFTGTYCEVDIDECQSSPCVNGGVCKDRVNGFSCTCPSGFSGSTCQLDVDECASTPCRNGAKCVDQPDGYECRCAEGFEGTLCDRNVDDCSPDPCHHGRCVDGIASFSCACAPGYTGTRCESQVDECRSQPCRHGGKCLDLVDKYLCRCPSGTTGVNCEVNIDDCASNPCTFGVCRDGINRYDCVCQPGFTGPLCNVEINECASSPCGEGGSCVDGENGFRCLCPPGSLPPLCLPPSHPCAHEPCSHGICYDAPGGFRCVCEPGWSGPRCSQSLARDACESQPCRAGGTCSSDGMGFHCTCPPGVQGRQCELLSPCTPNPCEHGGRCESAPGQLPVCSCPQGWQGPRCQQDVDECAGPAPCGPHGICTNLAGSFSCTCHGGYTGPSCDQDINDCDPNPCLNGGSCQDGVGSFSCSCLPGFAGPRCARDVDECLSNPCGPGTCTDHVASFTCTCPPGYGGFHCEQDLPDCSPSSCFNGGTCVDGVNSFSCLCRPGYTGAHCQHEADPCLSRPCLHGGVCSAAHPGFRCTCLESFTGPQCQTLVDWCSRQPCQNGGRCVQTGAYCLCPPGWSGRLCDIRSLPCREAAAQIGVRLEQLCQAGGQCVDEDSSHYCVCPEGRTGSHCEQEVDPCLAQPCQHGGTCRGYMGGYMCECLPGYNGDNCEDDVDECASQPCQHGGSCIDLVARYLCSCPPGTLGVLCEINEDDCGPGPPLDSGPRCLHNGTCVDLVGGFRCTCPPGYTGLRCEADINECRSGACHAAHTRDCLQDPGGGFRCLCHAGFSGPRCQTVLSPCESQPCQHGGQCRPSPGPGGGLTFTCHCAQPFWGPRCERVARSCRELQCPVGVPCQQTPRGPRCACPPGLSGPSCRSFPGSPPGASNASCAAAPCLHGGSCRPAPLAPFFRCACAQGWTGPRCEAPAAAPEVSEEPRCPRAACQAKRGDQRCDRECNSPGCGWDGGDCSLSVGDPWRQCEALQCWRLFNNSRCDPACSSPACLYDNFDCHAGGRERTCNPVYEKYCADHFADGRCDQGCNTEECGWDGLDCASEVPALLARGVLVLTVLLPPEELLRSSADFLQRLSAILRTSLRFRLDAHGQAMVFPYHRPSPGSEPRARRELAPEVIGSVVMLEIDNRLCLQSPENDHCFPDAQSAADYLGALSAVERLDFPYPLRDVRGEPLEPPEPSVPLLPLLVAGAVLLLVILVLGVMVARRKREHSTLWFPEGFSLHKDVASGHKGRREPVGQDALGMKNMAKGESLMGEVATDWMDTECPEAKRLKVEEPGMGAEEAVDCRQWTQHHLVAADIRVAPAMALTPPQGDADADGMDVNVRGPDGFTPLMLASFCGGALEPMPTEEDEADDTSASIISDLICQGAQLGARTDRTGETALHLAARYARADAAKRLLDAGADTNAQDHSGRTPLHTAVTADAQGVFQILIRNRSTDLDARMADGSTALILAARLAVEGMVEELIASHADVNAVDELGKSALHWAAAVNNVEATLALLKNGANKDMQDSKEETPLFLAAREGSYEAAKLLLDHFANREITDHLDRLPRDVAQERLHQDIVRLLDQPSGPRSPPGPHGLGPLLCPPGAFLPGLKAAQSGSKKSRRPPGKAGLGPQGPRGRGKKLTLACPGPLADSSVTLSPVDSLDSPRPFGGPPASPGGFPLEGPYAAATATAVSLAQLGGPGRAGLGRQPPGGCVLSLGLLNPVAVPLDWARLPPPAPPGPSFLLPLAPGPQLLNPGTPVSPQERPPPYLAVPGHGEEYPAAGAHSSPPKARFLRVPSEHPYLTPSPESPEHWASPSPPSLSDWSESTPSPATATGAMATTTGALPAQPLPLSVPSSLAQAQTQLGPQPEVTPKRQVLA
# Sequence of Torsin-1A-interacting protein 2 (Homo sapiens) (Q8NFQ8 whole entry, looked up): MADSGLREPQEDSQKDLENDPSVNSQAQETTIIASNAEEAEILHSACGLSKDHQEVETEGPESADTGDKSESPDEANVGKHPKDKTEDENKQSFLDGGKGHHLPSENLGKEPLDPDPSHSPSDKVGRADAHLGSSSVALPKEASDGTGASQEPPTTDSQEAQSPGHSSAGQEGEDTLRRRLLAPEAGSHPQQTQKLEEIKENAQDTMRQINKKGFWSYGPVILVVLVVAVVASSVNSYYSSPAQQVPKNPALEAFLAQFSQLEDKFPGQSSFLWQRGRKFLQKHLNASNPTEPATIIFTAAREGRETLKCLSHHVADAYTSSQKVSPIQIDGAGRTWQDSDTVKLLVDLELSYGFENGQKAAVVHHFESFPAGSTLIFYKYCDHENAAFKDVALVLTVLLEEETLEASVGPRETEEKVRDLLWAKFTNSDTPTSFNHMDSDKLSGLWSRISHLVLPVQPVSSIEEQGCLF
# Sequence of Pro-neuregulin-1, membrane-bound isoform (Homo sapiens) (Q02297 whole entry, looked up, the tested form may be a part, canonical isoform): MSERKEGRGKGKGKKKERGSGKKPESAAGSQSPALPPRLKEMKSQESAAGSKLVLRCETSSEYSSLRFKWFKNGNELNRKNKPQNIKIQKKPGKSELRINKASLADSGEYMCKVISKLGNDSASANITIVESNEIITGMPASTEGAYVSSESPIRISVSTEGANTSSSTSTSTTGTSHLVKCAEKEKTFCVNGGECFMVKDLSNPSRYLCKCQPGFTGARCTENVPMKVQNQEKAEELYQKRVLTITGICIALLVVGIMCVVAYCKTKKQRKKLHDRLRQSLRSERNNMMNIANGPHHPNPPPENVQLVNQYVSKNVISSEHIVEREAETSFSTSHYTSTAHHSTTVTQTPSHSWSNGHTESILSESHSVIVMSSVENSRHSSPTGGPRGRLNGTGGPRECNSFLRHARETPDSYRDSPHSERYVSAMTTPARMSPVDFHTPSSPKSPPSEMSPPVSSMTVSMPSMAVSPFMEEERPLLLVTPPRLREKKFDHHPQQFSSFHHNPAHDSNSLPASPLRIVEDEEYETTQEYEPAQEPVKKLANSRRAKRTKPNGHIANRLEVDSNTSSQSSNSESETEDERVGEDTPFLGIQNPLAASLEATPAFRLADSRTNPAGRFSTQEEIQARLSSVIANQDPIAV
Structure (SMILES),composite z-score [1],composite z-score [2],composite z-score [3],composite z-score [4],composite z-score [5],composite z-score [6],composite z-score [7],z-score [8],composite z-score [9],composite z-score [10],composite z-score [11],z-score [12],z-score [13],z-score [14],composite z-score [15],z-score [16],composite z-score [17],composite z-score [18],composite z-score [19],composite z-score [20]
O=C1O[C@H](c2ccccc2)[C@H](c2ccccc2)N2[C@H]1[C@@H](C(=O)N1CCN(c3ncccn3)CC1)[C@]1(C(=O)Nc3ccc(C#CC4=CCCCC4)cc31)[C@H]2c1ccc(O)cc1,-0.001,0.542,-0.0523,0.768,1.28,1.11,1.24,-0.63 (inactive),0.502,-0.201,1.54,1.92 (inactive),1.48 (inactive),2.97 (inactive),2.76,0.454 (inactive),-0.0313,0.555,0.79,0.0624
Cc1ccc(C(C)CC(O)C2C=CC3C(=O)N(C)C(=O)C3N2NC(=O)OC(C)(C)C)o1 (stereo not given),-0.112,0.6,0.239,0.687,0.868,1.67,0.883,0.385 (inactive),0.889,-0.27,1.42,0.309 (inactive),-0.63 (inactive),0.101 (inactive),3,-0.615 (inactive),0.0682,0.68,1.06,0.0681
O=C1c2ccccc2[C@@]2(Cc3ccccc3N(CC(F)(F)F)C2=O)[C@H](c2ccc(CO)cc2)N1Cc1ccccc1Cl,-0.351,-0.112,-0.147,-0.0091,0.0933,-0.0415,0.222,-0.163 (inactive),-0.121,-0.226,1.22,-0.146 (inactive),-0.172 (inactive),-1.62 (inactive),-0.0577,0.0194 (inactive),-0.159,0.476,-0.0169,-0.118
COc1ccc(C(=O)Nc2cccc(CN3C(=O)[C@]4(O[C@H](CCO)[C@@H]([Si](C)(C)c5ccc(OC)cc5)[C@@H]4C)c4ccccc43)c2)cc1,-0.442,0.193,-0.102,0.285,0.484,0.621,1.09,-3.19 (inactive),0.439,-0.179,1.56,0.412 (inactive),-14.9 (active),0.251 (inactive),1.83,1.03 (inactive),-0.164,0.822,1,-0.0675
C=CCOC(=O)[C@H]1[C@@H]2C(=O)O[C@@H](c3ccccc3)[C@@H](c3ccccc3)N2[C@@H](c2ccc(OCCOC(=O)[C@H]3C[C@H]4C(=O)N[C@@H](CC(C)C)C(=O)N4[C@H]3c3ccc(O)cc3)cc2)[C@]12C(=O)Nc1ccc(I)cc12,-0.921,1.1,-0.0355,0.69,0.82,0.731,1.34,1.11 (inactive),-0.742,-0.263,1.54,1 (inactive),-1.4 (inactive),0.333 (inactive),2.62,-1.13 (inactive),-0.282,1.67,1.12,0.0423
COc1cc2c(cc1OC)CN(C(=O)[C@H]1[C@@H]3C(=O)O[C@@H](c4ccccc4)[C@@H](c4ccccc4)N3[C@@H](c3ccc(O)cc3)[C@]13C(=O)Nc1ccc(C#CCNC(N)=O)cc13)CC2,-0.297,0.0737,-0.0473,0.689,-0.0344,0.404,0.37,0.297 (inactive),0.135,0.0854,1.01,0.485 (inactive),-0.363 (inactive),0.518 (inactive),0.458,0.395 (inactive),0.0386,0.622,0.46,-0.02
COc1cc2c(cc1O)C=[N+](Cc1cccc(OC(F)(F)F)c1)CC2,-0.193,0.137,-0.106,-0.0214,0.457,0.529,0.544,-0.886 (inactive),-0.0596,-0.374,0.224,-1.65 (inactive),-3.24 (inactive),-1.98 (inactive),0.319,-1.31 (inactive),-0.103,-0.0304,-0.0987,-0.171
O=C1O[C@H](c2ccccc2)[C@H](c2ccccc2)N2[C@H]1[C@@H](C(=O)NC[C@H](O)c1ccccc1)[C@]1(C(=O)Nc3ccccc31)[C@H]2c1ccc(OCCO)cc1,0.0809,0.267,-0.039,0.345,0.404,1.05,1.21,1.8 (inactive),0.368,0.0551,1.58,2.12 (inactive),1.93 (inactive),5.07 (inactive),2.39,-0.965 (inactive),-0.147,0.234,0.797,-0.0244
Cc1ccc(S[C@]2(C(=O)NC(C)C)CC(=O)N(Cc3ccccc3Cl)[C@@H]2c2ccc(CO)cc2I)cc1,0.319,-0.756,-0.223,-0.719,-1.31,1.85,1.02,-1.42 (inactive),-0.377,-0.0994,1.14,-1.59 (inactive),-1.98 (inactive),0.239 (inactive),1.81,0.0987 (inactive),0.0282,-0.28,-0.317,-0.287
COCC(=C=CC[C@H](O)c1ccccc1OCCO)C[C@H](O)c1cc(Cl)cc(Cl)c1O,-0.417,0.555,-0.129,0.999,0.421,1.43,1.14,-3.97 (inactive),0.372,-0.0994,1.45,-24.4 (active),-20.3 (active),-4.61 (inactive),2.7,-0.628 (inactive),-0.0653,0.653,1.03,-0.0703

# — PubChem BioAssay
